Measured values as given in PubChem BioAssay (NCATS).
Values joined by “and” are separate entries in the source; they are usually repeats but may differ in a detail not shown here. Equal values may be shown once. Active and inactive are the calls of the source. The call rests on the fitted dose curve.

Experiment: qHTS drug screen for cell cycle checkpoint inhibitors in PARPi-resistant BRCA-mutant ovarian cancer cell lines. (AID 1963452)
Settings: PEO1/OlaR viability, CellTiter-Glo luminescence, 96 h; for Z-AUC: stronger effect = lower value
Text: Women's Malignancies Branch, Center for Cancer Research (CCR),
National Cancer Institute (NCI), National Institutes of Health (NIH), Bethesda, MD
Poly (ADP-ribose) polymerase inhibitors (PARPis) have changed the treatment paradigm in breast cancer gene (BRCA) - mutant high-grade serous ovarian carcinoma (HGSC). However, most patients eventually develop resistance to PARPis, highlighting an unmet need for improved therapeutic strategies. Using high-throughput drug screens, we identified ataxia telangiectasia and rad3-related protein/checkpoint kinase 1 (CHK1) pathway inhibitors as cytotoxic and further validated the activity of the CHK1 inhibitor (CHK1i) prexasertib in PARPi-sensitive and -resistant BRCA-mutant HGSC cells and xenograft mouse models. CHK1i monotherapy induced DNA damage, apoptosis, and tumor size reduction. We then conducted a phase 2 study (NCT02203513) of prexasertib in patients with BRCA-mutant HGSC. The treatment was well tolerated but yielded an objective response rate of 6% (1 of 17; one partial response) in patients with previous PARPi treatment. […] BRCA reversion mutation in previously PARPi-treated BRCA-mutant patients was not associated with resistance to CHK1i.
Among others, 1082 oncology drugs, both approved and investigational, were prioritized based on their status in clinical trial development. […] Drugs with average Z-AUC values less than -1.0 in all three cell lines were classified as "hits" resulting in 151 oncology drug hits. The screen also confirmed cross-resistance between olaparib and other PARPis (rucaparib, niraparib, and talazoparib) in PARPi-resistant PEO1/OlaR and PEO4.
[1] G. L. Lin, K. M. Wilson, M. Ceribelli, B. Z. Stanton, P. J. Woo, S. Kreimer, E. Y. Qin, X. Zhang, J. Lennon, S. Nagaraja, P. J. Morris, M. Quezada, S. M. Gillespie, D. Y. Duveau, A. M. Michalowski, P. Shinn, R. Guha, M. Ferrer, C. Klumpp-Thomas, S. Michael, C. McKnight, P. Minhas, Z. Itkin, E. H. Raabe, L. Chen, R. Ghanem, A. C. Geraghty, L. Ni, K. I. Andreasson, N. A. Vitanza, K. E.Warren, C. J. Thomas, M. Monje, Therapeutic strategies for diffuse midline glioma from high-throughput combination drug screening. Sci. Transl. Med. 11, (2019).
[2] T. M. Yamamoto, A. McMellen, Z. L. Watson, J. Aguilera, R. Ferguson, E. Nurmemmedov, T. Thakar, G. L. Moldovan, H. Kim, D. M. Cittelly, A. M. Joglar, E. P. Brennecke, H. Wilson, K. Behbakht, M. J. Sikora, B. G. Bitler, Activation of Wnt signaling promotes olaparib resistant ovarian cancer. Mol. Carcinog. 58, 1770 - 1782 (2019).
PROTOCOL TABLE (as described by Inglese J, Shamu CE and Guy RK. 2007)
SEQUENCE No. (e.g., 1, 2, 3, etc.); […] (e.g., Cells, Incubation, Reagent, etc.); VALUE; DESCRIPTION.
1; Compounds; 20nL; 1536-well white tissue culture-treated plates.
2; Cells; 5 uL; PEO1, PEO4, and PEO1/OlaR cells at 600 cells per well.
3; Incubation; 96 hr; 37C, 95% humidity, 5% CO2.
4; Reagent; 3 uL; CellTiter-Glo (Promega).
5; Incubation; 15 min; room temperature.
6; Detection; Luminescence, PHERAstar (BMG Labtech) plate reader.
NOTES (numbers refer to Sequence numbers above)
1. MIPE 5.0 compounds were acoustically dispensed by Echo Acoustic Liquid Handler (Beckman Coulter Life Sciences). Each compound was plated at an 11-point concentration range with 1:3 dilution. Bortezomib, a proteasome inhibitor (final concentration, 20 uM), was used as a positive.
2. PEO1, PEO4, and PEO1/OlaR were trypsinized and dispensed in 5 uLof growth medium using a Multidrop Combi dispenser at a density of 600 cells per well to allow compounds to be present during the exponential growth phase.
3. Plates were incubated for 96 hours at standard incubator conditions and covered by a stainless steel gasketed lid to prevent evaporation.
4. Three microliters of CellTiter-Glo (Promega) were added to each well.
5. Plates were incubated at room temperature for 15 min with a stainless-steel lid in place.
6. Luminescence readings were taken using PHERAstar (BMG Labtech). […]

[1] = measured here: PEO1 parental Z-AUC
Potency means the concentration at half of the fitted maximal effect.

Compound | Potency | Z-AUC [1] | Z-AUC (measured here: PEO4 Z-AUC) | Z-AUC
C/C(=C\c1csc(C)n1)[C@@H]1C[C@@H]2O[C@@H]2CCC[C@H](C)[C@H](O)[C@@H](C)C(=O)C(C)(C)[C@@H](O)CC(=O)O1 | 8.7 nM (active) | -2.45 | -2.36 | –
CN(C)c1cc2c(cc1Sc1nc3c(N)nccc3n1CCNCC(C)(C)C)OCO2 | 1550 nM (active) | -1.43 | -1 | –
Cc1sc2c(c1C)C(c1ccc(Cl)cc1)=N[C@@H](CC(N)=O)c1nnc(C)n1-2 | – | -0.858 and -0.588 | -1.13 and -0.593 | -0.829 (inactive) and -0.822 (inactive)
Cc1sc2c(c1C)C(c1ccc(Cl)cc1)=N[C@@H](CC(=O)Nc1ccc(O)cc1)c1nnc(C)n1-2 | – | -0.325 | -0.491 | -0.583 (inactive)
C[C@@H]1CN(Cc2ccc(F)cc2)CCN1C(=O)COc1ccc(Cl)cc1NC(N)=O | – | -1.28 | 0.406 | -0.0879 (inactive)
COc1cc2c(cc1F)C(c1ccccc1Cl)=Nc1c(n[nH]c1C)N2 | – | -0.883 | -0.718 | -0.71 (inactive)
C[C@H]1CCC/C=C/C2C[C@H](O)C[C@H]2[C@H](O)/C=C/C(=O)O1 (some centres not stated) | – | -1.19 | -1.2 | -0.883 (inactive)
CC[C@H]1/C=C\C=C/C[C@@H](C)[C@H](O)[C@@](C)(O)C(=O)[C@@H](C)[C@H](O)[C@@H](C)C(=O)[C@@H](C)[C@H](O)[C@@H](C)/C=C\C(=O)O[C@@H]2[C@H](C)[C@H](CC1)O[C@]1(CC[C@H](C)[C@H](C[C@@H](C)O)O1)[C@H]2C | – | -2.84 | -2.81 | 0.274 (inactive)
CN[C@@H]1C[C@H]2O[C@@](C)([C@@H]1OC)n1c3ccccc3c3c4c(c5c6ccccc6n2c5c31)C(=O)NC4 | – | -2.26 | -2.16 | -2.43 (inactive)
C[C@H](Nc1ncnc2nc[nH]c12)c1nc2ccc(F)cc2c(=O)n1-c1ccccc1 | – | 0.609 | 0.915 | 0.252 (inactive)
Cc1ncc(OC[C@@]2(c3cccc(F)c3)C[C@H]2C(=O)Nc2ccc(F)cn2)c(C)n1 | – | -0.55 | 0.108 | -0.208 (inactive)
COc1cc(C(=O)N2CC[C@@H](O)[C@@H](N)C2)cc2nc(-c3cc4ccccc4n3CC3CC3)n(C)c12 | – | 1.05 | 0.456 | 0.124 (inactive)
NC(=O)[C@@H](CC1CC1)[C@@H](CCC(F)(F)F)C(=O)N[C@H]1N=C(c2ccccc2)c2cccc(F)c2NC1=O | – | -0.643 | -1.43 | -1.08 (inactive)
O=C(NCCCNc1nc(Nc2ccc(N3CCOCC3)cc2)ncc1C1CC1)C1CCC1 | – | -0.267 | -0.524 | 0.0288 (inactive)
